This passage reports max response, negative = inhibition results from PubChem BioAssay AID652054 (National Center for Advancing Translational Sciences (NCATS), 2013).

SMILES strings stand for the structures. The campaign covered roughly 360,000 compounds. About 9,100 (2.5%) were called active. Another 4% or so got no clear call; they are omitted. The list comes from a sample in which actives are over-represented; it also holds similar structures and randomly drawn compounds. A number with no mark means an inactive call. Rule as the data show it: active = max response below about -50%; inconclusive = no clear call, values can overlap the other calls; inactive = above that.
% is scaled to controls: 0 for no effect and ±100 for the full control effect.

Chain of D(3) dopamine receptor (Homo sapiens) (P35462 whole entry, looked up): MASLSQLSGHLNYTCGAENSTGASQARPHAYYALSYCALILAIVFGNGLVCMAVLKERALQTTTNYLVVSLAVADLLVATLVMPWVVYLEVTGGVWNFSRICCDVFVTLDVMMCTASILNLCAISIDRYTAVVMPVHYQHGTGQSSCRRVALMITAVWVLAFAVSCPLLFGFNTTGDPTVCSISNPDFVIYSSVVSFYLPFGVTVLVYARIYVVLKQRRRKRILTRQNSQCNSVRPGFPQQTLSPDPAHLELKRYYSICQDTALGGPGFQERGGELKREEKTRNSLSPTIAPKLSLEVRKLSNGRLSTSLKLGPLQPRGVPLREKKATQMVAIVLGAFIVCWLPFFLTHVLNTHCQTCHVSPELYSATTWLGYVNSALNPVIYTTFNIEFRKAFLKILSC

This test concerns the target D(3) dopamine receptor (Homo sapiens) (UniProt P35462). In words: qHTS of D3 Dopamine Receptor Antagonist: qHTS. The following applies: D3R cells, DiscoveRx beta-arrestin luminescence, antagonist mode; active compounds read low. In a few lines: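 Cells expressing the human receptor were seeded at 1500 cells/well, incubated overnight at 37 degrees C in 5% CO2, then exposed to library compounds with dopamine controls for 90 minutes at 37 degrees C before luminescent detection.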
A general note: qHTS replaces the single test concentration by a dilution series.
Turning to `CCCCn1nnnc1C(c1ccccc1)N1CCN(c2ccccc2OC)CC1` (centres undefined), the max response, negative = inhibition is -12.3%. For `CCCNC(=O)C1(C)CCCN(C(=O)c2cccc(OC(C)=O)c2C)C1` (centres undefined), the max response, negative = inhibition was 9.36%. To `COc1cccc(/C=C/C(=O)Nc2ccc3c(c2)OCCO3)c1` belongs -6.81%; to `CSc1nnc(NC(=O)c2nc(S(=O)(=O)Cc3ccc(C)cc3)ncc2Cl)s1`, -83.3% (active); to `CCOC(=O)[C@]12CCCC=C1N(CCC1=CCCCC1)C(=O)[C@H](CC(=O)N1CCOCC1)C2`, -20.5%.

For `CC1(C)CC(=O)C2=C(C1)N=C1SCCC(=O)N1C2c1ccc(C(F)(F)F)cc1` (centres undefined), the max response, negative = inhibition was -94.4% (active). Next, `COCCNc1nc(Nc2ccccc2Cl)c2sc(-c3ccccc3)cc2n1`: 14.1%; `Cc1ccc(NC(=O)C2CCCN2S(=O)(=O)c2cccc3cccnc23)c(C)c1` (centres undefined): 9.44%. Next, `CC(NC(=S)Nc1ccccc1)C1COc2ccccc2O1` (centres undefined): 1.63%; `O=C(CSc1nc2[nH]ncc2c(=O)[nH]1)Nc1ccc(F)cc1`: 2.63%. `O=C(C[C@H]1CC[C@@H](NC(=O)c2ccncc2)[C@@H](CO)O1)NCC1CC1`: the max response, negative = inhibition was 12.2%.

Turning to `O=[N+]([O-])c1c(NCCO)cc(Sc2nc3ccccc3s2)c2nonc12`, the max response, negative = inhibition was -81.4% (active).

For `CC1(C(=O)O)CCN1C(=O)/C=C/c1ccccc1` (centres undefined), the max response, negative = inhibition is 0%. With `CC(=O)N1C[C@@H](CO)[C@@H](N(C)C(=O)c2ccco2)C[C@H]1c1ccccc1`, the max response, negative = inhibition was 0%. `CCc1nc2ccc(C(=O)N3CCN(S(=O)(=O)CC)CC3)cn2c1N(C=O)CCC(C)C`: the max response, negative = inhibition was -18.9%. Turning to `CCNC(=O)N1CCCC(C(=O)c2ccc(-c3ccccc3)cc2)C1` (centres undefined), the max response, negative = inhibition was 10.6%. Take `COc1ccc(Sc2ccc(NC(=O)c3cccc(Cl)c3)cc2C#N)cc1`: the max response, negative = inhibition was 28.7%. In the case of `Cc1cccc(C)c1NC(=O)C(c1cccc(F)c1)N1CCN(C)CC1` (centres undefined), the max response, negative = inhibition was -13.2%. As for `Brc1ccccc1CN1CCC(Cc2ccccc2)CC1`, the max response, negative = inhibition was -26.3%. With `Cc1ccc(N(C(=O)Cc2cccs2)C2C=CS(=O)(=O)C2)cc1Cl` (centres undefined), the max response, negative = inhibition was 9.44%. For the compound `Cc1ccc2sc(N(CCN(C)C)C(=O)/C=C/c3cccs3)nc2c1C`, the max response, negative = inhibition was -69.2% (active). On to `CC1=NN(c2ccc(Cl)c(C(=O)O)c2)C(=O)/C1=C/c1ccc(-c2ccccc2[N+](=O)[O-])o1`, for which the max response, negative = inhibition is 8.21%. With `O=C(CC1NCCc2ccccc21)Nc1cccc(Cl)c1` (centres undefined), the max response, negative = inhibition is -95.5% (active). Turning to `O=C(Nc1cccc2ccccc12)c1[nH]c(-c2ccccc2)c2c1C(=O)N(C1CC1)C2=O`, the max response, negative = inhibition is 81%.

For the compound `COc1ccccc1C1=CC(=O)C[C@H](c2ccc(F)cc2)C1`, the max response, negative = inhibition is -18.2%. Regarding `COc1ccc(N2CCN(CCNC(=O)Nc3cc(Cl)ccc3Cl)CC2)cc1`, the max response, negative = inhibition is -2.75%.

In the case of `O=C(Nc1nnc([C@H]2C[C@H](O)[C@@H](CO)O2)s1)c1cccc(Cl)c1`, the max response, negative = inhibition was -110% (active). Regarding `CCOC(=O)C1=CC[C@@H](c2ccccc2)N(S(=O)(=O)c2ccc(C)cc2)[C@H]1c1cccc(OC)c1`, the max response, negative = inhibition was 11.2%. As for `O=C(NN=Cc1ccc2c(c1)CCC2)c1ccccc1O`, the max response, negative = inhibition is 10.4%. Regarding `COc1ccc(OCC(=O)NNC(=O)C2CCC2)cc1`, the max response, negative = inhibition is -0.824%. `O=S1(=O)CC(N2CCC(Cc3ccccc3)CC2)CN1Cc1ccccc1` (centres undefined): the max response, negative = inhibition was -2.05%. To `COc1cccc(NC(=O)Nc2ccc(F)cc2)c1` belongs 3.65%. Take `COc1ccc(OC)c(C(O)c2ncc(-c3cccc(C(F)(F)F)c3)[nH]2)c1` (centres undefined): the max response, negative = inhibition is -26%. Consider `CCC(=O)c1ccc(N2CCN(C(=O)c3cc([N+](=O)[O-])ccc3F)CC2)c(F)c1`, for which the max response, negative = inhibition is 15%. With `COc1ccc(Nc2cc(=O)oc3ccccc23)cc1`, the max response, negative = inhibition was -15.7%. Regarding `Cc1cc(Nc2ccc(C)c(C)c2)n2ncnc2n1`, the max response, negative = inhibition was -15.7%.

Consider `O=C(O)c1ccc(NS(=O)(=O)c2cccc3nsnc23)cc1`, for which the max response, negative = inhibition was -88.2% (active).

With `O=C(CSC1=Nc2ccccc2C2=NC(c3ccccc3)C(=O)N12)NCC1CCCO1` (centres undefined), the max response, negative = inhibition was -66.9% (active). With `Cc1cc(=O)oc2cc(NC(=O)C3CC(=O)N(Cc4ccccc4)C3)ccc12` (centres undefined), the max response, negative = inhibition is -60.6% (active). Take `CCN(CC)c1ccc(/C=N/Nc2nc(C)cc(C)n2)c(O)c1`: the max response, negative = inhibition was -81.5% (active). Take `CN1OC[C@@H]2CN(C(=O)C(C)(C)C)[C@H](c3ccc(-n4ccnc4)cc3)C[C@@H]21`: the max response, negative = inhibition was 22.8%.

As to `Nc1nnc(SCC(=O)Nc2ccc3nc(SCC(=O)Nc4ccccc4)sc3c2)s1`, the max response, negative = inhibition is 0.758%. `Cc1ccc2nc(-c3ccco3)c(Cc3cccc(Cl)c3)n2c1`: the max response, negative = inhibition is -5.94%.

Turning to `C[C@@H]1CN([C@H](C)CO)C(=O)CCCn2nncc2CO[C@@H]1CN(C)S(=O)(=O)c1cccc(C#N)c1`, the max response, negative = inhibition is -18.1%. Take `CN1OC[C@@H]2CN(C(=O)c3cccnc3)[C@H](c3ccc(N4CCCCC4)cc3)C[C@@H]21`: the max response, negative = inhibition was 33.1%. With `Cc1ccc(Cn2c(C)c(C(=O)NCc3ccccc3C(F)(F)F)sc2=O)cc1`, the max response, negative = inhibition was 11.8%. `CCc1nc2ccc(C(=O)NCc3ccc(OC)cc3)cn2c1N(CC)Cc1cccc(Br)c1`: the max response, negative = inhibition was 0%. Take `COc1cccc(NC(=O)[C@H](Cc2c[nH]c3ccccc23)NC(=O)[C@@H]2Cc3ccccc3CN2)c1`: the max response, negative = inhibition is 0%. For `Cc1cc(OCCN2CCCC2)ccc1C(C)C`, the max response, negative = inhibition is 0%. In the case of `CN(C)C(CNC(=O)c1cccc(S(=O)(=O)N2CCc3ccccc3C2)c1)c1ccccc1` (centres undefined), the max response, negative = inhibition was -80.6% (active).

Take `CN1CCN(c2ccncc2S(=O)(=O)N2CCCC2)CC1`: the max response, negative = inhibition is 22.6%. To `Cn1ncc([N+](=O)[O-])c1C(=O)Nc1cc(Cl)ccc1Cl` belongs 0%.

Regarding `Cc1ccc(NS(=O)(=O)c2ccc(N/N=C/c3ccccc3OCC(=O)O)c([N+](=O)[O-])c2)c(C)c1`, the max response, negative = inhibition was -17%. On to `Fc1ccccc1/C=N/n1c(-c2cccnc2)n[nH]c1=S`, for which the max response, negative = inhibition is -11.6%.
